The source made the active and inactive calls.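 How the source made its calls, unless noted: active means compound raises insulin release from rat beta cells at 5 mM glucose, no numeric limit stated; inactive means the rest.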 Residues, ends and D or L forms follow the SMILES beside them.
How the values were obtained:
[1] = Wnt pathway potentiators raising nuclear beta-catenin – imaging, WNT3A-conditioned medium, mouse C2C12, NPC library, primary screen (AID 1117326; in the data active means nuclear beta-catenin stimulation mostly above about 4.2%, no sharp cut-off; inactive means mostly below about 10%; further: reference of the scale not given here); settings: stronger effect = higher value
[2] = stimulators of insulin release from INS-1E, primary screen, cell-based, 5 mM glucose, NPC library (AID 1117329); settings: rat INS-1E insulin secretion, at 10 µM, stronger effect = higher value; further: reference of the scale not given here
[3] = growth inhibition of GSK3B-pretreated HCT116 cells – cell-based, CellTiter-Glo, 0.2 to 20 µM (AID 1117336;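 active means compounds lowering colon cancer cell viability after pretreatment blocking the GSK3B kinase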); settings: HCT116 viability after GSK3B inhibitor, at 20 µM, stronger effect = higher value
[4] = inhibition of endothelial tube formation, primary screen, imaging, VEGF stimulated, CD31 staining, tube area, NPC library (AID 1117340;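 active means compound that reduces growth-factor-driven endothelial tube area in a mixed cell culture, no cutoff stated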); settings: VEGF-stimulated ADSC/ECFC co-culture, at 10 µM, stronger effect = higher value
[5] = GLP1 release stimulators, primary, NCI-H716, NPC library (AID 1117341;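 active means compound raises GLP1 secretion from the human gut endocrine cells, with no numeric limit stated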; further: reference of the scale not given here); settings: NCI-H716 cells, at 10 µM, stronger effect = higher value
[6] = HCT116 colon cancer cell growth inhibition, primary screen, CellTiter-Glo luminescence, NPC library (AID 1117342;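 active means compounds that lower survival of HCT116 colon cancer cells in the luminescence readout, no numeric limit stated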); settings: at 20 µM (top of the series)
[7] = reduced SW480 viability measured with CellTiter-Glo, NPC library, primary (AID 1117343;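 active means compounds that lower viability of the colon cancer cells in the luminescence readout, with no numeric limit stated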); settings: CellTiter-Glo luminescence; at 20 µM (top of the series)
[8] = NPC library primary testing for decreased DLD-1 cell viability via CellTiter-Glo (AID 1117346;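 active means compounds that lower survival of DLD-1 colon cancer cells in the luminescence readout, no cutoff given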); settings: DLD-1 viability, CellTiter-Glo luminescence; at 20 µM (top of the series)

| Compound | nuclear beta-catenin stimulation ([1]; at 10 µM) | nuclear beta-catenin stimulation ([1]; stimulation, at 2 µM) | insulin secretion stimulation [2] | viability decrease [3] | tube area decrease [4] | GLP1 secretion stimulation [5] | inhibition of viability [6] | viability decrease (inhibition) [7] | viability decrease (inhibition) [8] |
| --- | --- | --- | --- | --- | --- | --- | --- | --- | --- |
| CCC(=O)Oc1ccc2c(c1)CC[C@@H]1[C@H]2CC[C@]2(C)[C@@H](OC(=O)CC)CC[C@@H]12 | -0.2% (inactive) | 0.2% | 0.1% (inactive) | 33.4% (inactive) | 28% (inactive) | 2.4% (inactive) | 42.6% (inactive) | 49.6% (inactive) | 2.6% (inactive) |
| CCCCCC(N)=O | 1.3% (inactive) | 2.1% | -1.1% (inactive) | -27.2% (inactive) | 8.8% (inactive) | 0.3% (inactive) | 2.8% (inactive) | 44.1% (inactive) | -11.8% (inactive) |
| CC(C)Cc1ccc(C(C)C(=O)OCc2ccccn2)cc1 (configuration not stated) | -0.2% (inactive) | 1.5% | -0.3% (inactive) | -24% (inactive) | -19.1% (inactive) | 0.1% (inactive) | 22.8% (inactive) | 40.9% (inactive) | 19.1% (inactive) |
| NC[C@H]1O[C@H](O[C@H]2[C@H](O[C@@H]3O[C@H](CO)[C@@H](O)[C@H]3O)C(O)[C@H](N)C[C@@H]2N)[C@H](N)[C@@H](O)[C@@H]1O (some centres not stated) | 0.5% (inactive) | 2.2% | 1.4% (inactive) | -14.9% (inactive) | -12.5% (inactive) | 0.7% (inactive) | 2.3% (inactive) | 0.4% (inactive) | -14.4% (inactive) |
| CC(C)C(=O)OCc1cccc(OC(=O)[C@@H]2N3C(=O)[C@@H](NC(=O)Cc4ccccc4)[C@H]3SC2(C)C)c1 | 0.9% (inactive) | -0.1% | 2.2% (inactive) | 117% (active) | -4.7% (inactive) | 3.4% (inactive) | 123% (active) | 60.1% (active) | 10.1% (inactive) |
| COC(=O)c1ccc(O)cc1 | 1.3% (inactive) | 0.3% | -1.8% (inactive) | -8.75% (inactive) | 4.5% (inactive) | 0.6% (inactive) | -9.8% (inactive) | 18.8% (inactive) | -6.75% (inactive) |
| C[C@@H]1CCN(C(=O)[C@H](CCCN=C(N)N)NS(=O)(=O)c2cccc3c2NC[C@H](C)C3)[C@@H](C(=O)O)C1 | 0.3% (inactive) | -0.5% | 1.35% (inactive) | -9.7% (inactive) | -5.4% (inactive) | 1.4% (inactive) | -3% (inactive) | -23.6% (inactive) | 0.9% (inactive) |
| CC1(C)O[C@@H]2C[C@H]3[C@@H]4CCC5=CC(=O)C=C[C@]5(C)[C@@H]4[C@@H](O)C[C@]3(C)[C@]2(C(=O)CO)O1 | 0.6% (inactive) | 1.2% | -1% (inactive) | -46.1% (inactive) | 4.9% (inactive) | 1.2% (inactive) | -6.5% (inactive) | -17.7% (inactive) | -7.4% (inactive) |
| C/C(=C(\CCO)SS/C(CCO)=C(\C)N(C=O)Cc1cnc(C)nc1N)N(C=O)Cc1cnc(C)nc1N | 0.2% (inactive) | -0.9% | 0.9% (inactive) | -14.3% (inactive) | -4.4% (inactive) | -0.7% (inactive) | 0.6% (inactive) | -11.8% (inactive) | 7.4% (inactive) |
| COc1cc(C(=S)N2CCOCC2)cc(OC)c1OC | -0.6% (inactive) | 2% | 1.5% (inactive) | -0.85% (inactive) | -15.3% (inactive) | -0.3% (inactive) | -1.2% (inactive) | 9.6% (inactive) | 1.7% (inactive) |
| CC(=O)N[C@@H](CO)C(=O)N[C@@H](CC(=O)O)C(=O)N[C@@H](CCCCN)C(=O)N1CCC[C@H]1C(=O)O (Ac-SDKP-OH) | 0.3% (inactive) | 0.6% | 1.8% (inactive) | -7.1% (inactive) | -14.3% (inactive) | -1.6% (inactive) | -0.1% (inactive) | -6% (inactive) | 7% (inactive) |
| CCc1ccc(C(=O)C(C)CN2CCCCC2)cc1 (configuration not stated) | -0.3% (inactive) | -0.1% | 14.3% (inactive) | -4.9% (inactive) | -30.1% (inactive) | -1.5% (inactive) | 19.2% (inactive) | 7.4% (inactive) | -0.2% (inactive) |
| C#Cc1ccc(-c2ccccc2F)cc1 | -1.3% (inactive) | -2.1% | 0.3% (inactive) | -3.5% (inactive) | 7.2% (inactive) | -0.7% (inactive) | 0.6% (inactive) | -12.8% (inactive) | 18.8% (inactive) |

Reference: PubChem BioAssay
